Measurements reported in PubChem BioAssay AID1159580 (chemical genetic matrix, 2015).
Values joined by “and” are separate entries in the source; they are usually repeats but may differ in a detail not shown here. Equal values may be shown once. The campaign covered roughly 5,500 compounds. About 2,000 (36%) were called active. Roughly 18% stayed inconclusive and do not appear here. Cut-off read from the data, not from the text of the source: active = normalized growth mostly below about 0.91 (no sharp cut-off); inconclusive = no clear call, values can overlap the other calls; inactive = mostly above about 0.92. The list shows a part of the results.

Assay: chemical genetic growth profiling, strain panel (AID 1159580);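 note: tested at 20 µM; growth read once vehicle control cultures reached saturation at 30 °C; 1 = growth at the plate median or of vehicle wells; lower values mean less growth of the strain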
Details: growth OD

Measured: normalized growth

CC(C)NNC(=O)c1ccncc1
inactive: S. cerevisiae deletion strains, locus YJR043C, strain POL32, active compounds read low 1.01 | S. cerevisiae deletion strains, locus YJR075W, strain HOC1, active compounds read low 1 | S. cerevisiae deletion strains, locus YKL068W, active compounds read low 1.02 | S. cerevisiae deletion strains, locus YKL085W, strain MDH1 (second series), active compounds read low 1.03 | S. cerevisiae deletion strains, locus YKL085W, strain MDH1, active compounds read low 1.03 | S. cerevisiae deletion strains, locus YKL160W, strain elf1, active compounds read low 1.01 | S. cerevisiae deletion strains, locus YKL190W, strain CNB1, active compounds read low 1 | S. cerevisiae deletion strains, locus YKR001C, strain vps1, active compounds read low 1.02 | S. cerevisiae deletion strains, locus YKR026C, strain gcn3, active compounds read low 0.997 | S. cerevisiae deletion strains, locus YKR091W, strain srl3, active compounds read low 1.01 | S. cerevisiae deletion strains, locus YLL001W, strain dnm1, active compounds read low 1 | S. cerevisiae deletion strains, locus YLL026W, active compounds read low 1.01 | S. cerevisiae deletion strains, locus YLL041C, strain sdh2, active compounds read low 1.01 | S. cerevisiae deletion strains, locus YLR027C, strain aat2, active compounds read low 0.996 | S. cerevisiae deletion strains, locus YLR039C, strain RIC1, active compounds read low 1.02 | S. cerevisiae deletion strains, locus YLR058C, strain SHM2, active compounds read low 1.01 | S. cerevisiae deletion strains, locus YLR102C, strain apc9, active compounds read low 1.01 | S. cerevisiae deletion strains, locus YLR221C, strain rsa3, active compounds read low 1.02 | S. cerevisiae deletion strains, locus YLR258W, strain gsy2, active compounds read low 1.02 | S. cerevisiae deletion strains, locus YLR262C, strain YPT6 (second series), active compounds read low 1 | S. cerevisiae deletion strains, locus YLR262C, strain YPT6, active compounds read low 1.02 | S. cerevisiae deletion strains, locus YLR268W, strain sec22, active compounds read low 1.03 | S. cerevisiae deletion strains, locus YLR320W, strain mms22, active compounds read low 1.01 | S. cerevisiae deletion strains, locus YLR330W, strain CHS5, active compounds read low 1.01 | S. cerevisiae deletion strains, locus YLR342W, strain FKS1 (second series), active compounds read low 1.01 | S. cerevisiae deletion strains, locus YLR342W, strain FKS1, active compounds read low 0.986 | S. cerevisiae deletion strains, locus YLR357W, strain rsc2, active compounds read low 1.01 | S. cerevisiae deletion strains, locus YLR370C, strain arc18, active compounds read low 1.01 | S. cerevisiae deletion strains, locus YLR371W, strain rom2, active compounds read low 1 | S. cerevisiae deletion strains, locus YLR384C, strain iki3, active compounds read low 0.995 | S. cerevisiae deletion strains, locus YLR418C, strain cdc73, active compounds read low 1.04 | S. cerevisiae deletion strains, locus YML016C, strain PPZ1, active compounds read low 1 | S. cerevisiae deletion strains, locus YML032C, strain rad52, active compounds read low 1.02 | S. cerevisiae deletion strains, locus YML120C, strain ndi1, active compounds read low 0.999 | S. cerevisiae deletion strains, locus YML124C, strain tub3, active compounds read low 1.01 | S. cerevisiae deletion strains, locus YMR058W, strain fet3, active compounds read low 1.03 | S. cerevisiae deletion strains, locus YMR078C, strain ctf18, active compounds read low 1.01 | S. cerevisiae deletion strains, locus YMR125W, strain sto1, active compounds read low 1.02 | S. cerevisiae deletion strains, locus YMR129W, active compounds read low 1.01 | S. cerevisiae deletion strains, locus YMR205C, strain PFK2, active compounds read low 1 | S. cerevisiae deletion strains, locus YMR223W, strain ubp8, active compounds read low 1.02 | S. cerevisiae deletion strains, locus YMR231W, strain pep5, active compounds read low 1 | S. cerevisiae deletion strains, locus YMR263W, strain SAP30, active compounds read low 1.01 | S. cerevisiae deletion strains, locus YMR307W, strain GAS1, active compounds read low 1.05 and 1 | S. cerevisiae deletion strains, locus YNL067W, strain RPL9B, active compounds read low 1.01 | S. cerevisiae deletion strains, locus YNL071W, strain lat1, active compounds read low 1.03 | S. cerevisiae deletion strains, locus YNL128W, strain TEP1, active compounds read low 1.01 | S. cerevisiae deletion strains, locus YNL153C, strain GIM3, active compounds read low 1.01 | S. cerevisiae deletion strains, locus YNL175C, strain NOP13, active compounds read low 0.994 | S. cerevisiae deletion strains, locus YNL197C, strain WHI3, active compounds read low 0.989 | S. cerevisiae deletion strains, locus YNL209W, strain ssb2, active compounds read low 1.03 | S. cerevisiae deletion strains, locus YNL224C, strain SQS1, active compounds read low 1.02 | S. cerevisiae deletion strains, locus YNL233W, strain BNI4, active compounds read low 1.01 | S. cerevisiae deletion strains, locus YNL248C, strain rpa49, active compounds read low 1.01 | S. cerevisiae deletion strains, locus YNL250W, strain rad50, active compounds read low 1.02 | S. cerevisiae deletion strains, locus YNL271C, strain bni1, active compounds read low 1.02 | S. cerevisiae deletion strains, locus YNL298W, strain CLA4, active compounds read low 1.01 | S. cerevisiae deletion strains, locus YNL307C, strain MCK1, active compounds read low 1.02 | S. cerevisiae deletion strains, locus YNL322C, strain KRE1 (second series), active compounds read low 1.01 | S. cerevisiae deletion strains, locus YNL322C, strain KRE1, active compounds read low 1 and 0.981 | S. cerevisiae deletion strains, locus YNR049C, strain mso1, active compounds read low 1.01 | S. cerevisiae deletion strains, locus YNR052C, strain pop2, active compounds read low 1.02 | S. cerevisiae deletion strains, locus YOL006C, strain TOP1, active compounds read low 1.04 | S. cerevisiae deletion strains, locus YOL012C, strain htz1 1.02 | S. cerevisiae deletion strains, locus YOL147C, strain pex11, active compounds read low 1.01 | S. cerevisiae deletion strains, locus YOR001W, strain rrp6, active compounds read low 0.998 | S. cerevisiae deletion strains, locus YOR061W, strain CKA2, active compounds read low 1.01 | S. cerevisiae deletion strains, locus YOR069W, strain VPS5, active compounds read low 1.01 | S. cerevisiae deletion strains, locus YOR070C, strain gyp1, active compounds read low 1.01 | S. cerevisiae deletion strains, locus YOR080W, strain dia2, active compounds read low 1.01 | S. cerevisiae deletion strains, locus YOR083W, strain WHI5 (second series), active compounds read low 1.01 | S. cerevisiae deletion strains, locus YOR083W, strain WHI5, active compounds read low 0.998 | S. cerevisiae deletion strains, locus YOR106W, strain vam3, active compounds read low 1.02 | S. cerevisiae deletion strains, locus YOR136W, strain idh2, active compounds read low 1.02 | S. cerevisiae deletion strains, locus YOR144C, strain elg1, active compounds read low 1.01 | S. cerevisiae deletion strains, locus YOR184W, strain ser1, active compounds read low 1.04 | S. cerevisiae deletion strains, locus YOR265W, strain rbl2, active compounds read low 1.01 | S. cerevisiae deletion strains, locus YOR270C, strain vph1, active compounds read low 1.06 | S. cerevisiae deletion strains, locus YOR290C, strain snf2, active compounds read low 1.01 | S. cerevisiae deletion strains, locus YOR316C, strain cot1, active compounds read low 1.02 | S. cerevisiae deletion strains, locus YPL051W, strain arl3, active compounds read low 1.01 | S. cerevisiae deletion strains, locus YPL055C, strain LGE1, active compounds read low 1.02 | S. cerevisiae deletion strains, locus YPL078C, strain atp4, active compounds read low 1.01 | S. cerevisiae deletion strains, locus YPL106C, strain sse1, active compounds read low 0.991 | S. cerevisiae deletion strains, locus YPL240C, strain hsp82, active compounds read low 1.02 | S. cerevisiae deletion strains, locus YPL241C, strain CIN2, active compounds read low 0.995 and 0.982 | S. cerevisiae deletion strains, locus YPR119W, strain clb2, active compounds read low 1 | S. cerevisiae deletion strains, locus YPR141C, strain kar3, active compounds read low 1.01 | S. cerevisiae deletion strains, locus YPR163C, strain tif3, active compounds read low 1.02 | S. cerevisiae deletion strains, locus YPR167C, strain met16, active compounds read low 1.02 | S. cerevisiae deletion strains, strain wtn01, active compounds read low 1.02 | S. cerevisiae strains, strain wild type, active compounds read low 1.01
